The values that follow come from PubChem BioAssay (NCI).

The structures appear in SMILES notation. This is part of a sample that, as a whole, favours compounds with a hit. Of some 83,000 tested, about 20% had one in any assay.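 The endpoint reported here, percent growth, reads 100 for growth as untreated, 0 for no net growth and -100 for all cells dead.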 Unmarked numbers belong to inactive results. Activity calls are given as the source filed them. Rule for the calls: active = growth percent below 10; inactive = the rest.

The test concerns NCI/ADR-RES ovarian. Nature of the test: NCI-60 one-dose screen, 48 h (100 = growth as untreated, 0 = no growth, -100 = all killed). Particulars: 10 µM unless noted.
Regarding `O=C(COc1ccc(/C=C2\SC(=O)NC2=O)cc1)Nc1ccc(C(=O)/C=C/c2cc3ccccc3nc2Cl)cc1`, the growth is 92.6%.

Consider `CC(C)Sc1nc(NC2CC2)c(C#N)c(-c2ccccc2)n1`, for which the growth is 74.5%.

Consider `O=C(COc1cccc2cccnc12)Nc1ccc(C(=O)/C=C/c2ccc(Cl)cc2)cc1`, for which the growth is 79.2%.

For the molecule `Oc1ccc(CSc2nnc(-c3ccc(Br)cc3)n2-c2ccccc2)c2cccnc12`, the growth was 12.2%.

For the molecule `COc1ccccc1N1CCN(C2=NN=C(c3cccc(Cl)c3)c3ccccc3C2)CC1`, the growth is 10.7%.

Consider `O=C1/C(=C/c2ccc([N+](=O)[O-])cc2)SC(=Nc2ccccc2)N1Nc1ccccc1`, for which the growth is 45.8%.

In the case of `COc1ccc([C@H]2c3[nH]c4ccccc4c3C[C@@H]3C(=O)N(C4CCN(Cc5ccccc5)CC4)CC(=O)N23)c(OC)c1`, the growth is 68.3%.

For `CC1OC(O[C@@H]2[C@H](O)C(CO)OC(O[C@H]3COC(O[C@H]4CC[C@]5(C)[C@H]6CC[C@]78OC[C@@]9(CCC(C)(C)C[C@H]97)[C@H](O)C[C@@]8(C)[C@]6(C)CC[C@H]5C4(C)C)[C@@H](OC4OC(CO)[C@@H](O)[C@@H](O)[C@@H]4O)[C@@H]3O)[C@H]2OC2OC[C@@H](O)[C@@H](O)[C@@H]2O)[C@@H](O)[C@@H](O)[C@H]1O` (some centres not stated), the growth is -44.2% (active).

Take `N#Cc1c(-c2cccs2)cc(-c2cnccn2)nc1SCC(=O)NNC(=S)Nc1ccc(F)cc1`: the growth was 106%.

`O=C1NC(=O)c2c1c1c3ccccc3ccc1c1[nH]c3ccccc3c21`: the growth was 0.105% (active).

For `COc1ccc(-c2ccc3c4c(cccc24)C(=O)N(N2C(=O)c4cccc5cccc(c45)C2=O)C3=O)cc1`, the growth is 98.2%.

As to `NS(=O)(=O)c1ccc(Nc2nc(N/N=C/c3ccc(C(F)(F)F)cc3)nc(Nc3ccccc3)n2)cc1`, the growth is 87.4%.

With `COc1cc(CNC(=O)/C=C/c2ccccc2)ccc1OCC(=O)NO`, the growth was 96.1%.

Take `NS(=O)(=O)c1ccc(Nc2nc(N/N=C/c3ccc(F)cc3)nc(Nc3ccccc3)n2)cc1`: the growth was 95.6%.

As to `C=C1C(=O)O[C@@H]2C[C@@H](C)[C@H](OC)CC(=O)[C@](C)(OC(C)=O)C[C@H](OC(=O)/C(C)=C\C)[C@@H]12`, the growth is 100%.

With `O=C(c1ccc(O)cc1)[C@@H]1[C@@H]2CCCN2[C@@]2(C(=O)N(C(=O)c3ccc(F)cc3)c3ccccc32)[C@H]1c1ccc(F)cc1`, the growth is 98.8%.

Turning to `Cc1ccc(-n2cc(/C=C/C(=O)c3ccc(S(C)(=O)=O)cc3)c(-c3ccc(S(C)(=O)=O)cc3)n2)cc1`, the growth is 64%.

For the molecule `Cc1ccc(Cc2cnc(NC(=O)/C(C#N)=C/c3ccc(-c4ccc(Cl)cc4)o3)s2)cc1`, the growth was 92.8%.

With `C=C(C)C(=O)O[C@H]1C[C@@]2(C)OC(=CC2=O)/C(C)=C\[C@H]2OC(=O)C(=C)[C@H]12`, the growth was 15.7%.

As to `CCN(CC)CCN1C(=O)c2c(c3c4cc(Br)ccc4[nH]c3c3ccc4ccccc4c23)C1=O`, the growth was -76.3% (active).

With `Oc1ccc(CSc2nnc(-c3ccc(Oc4ccccc4)cc3)o2)c2cccnc12`, the growth is 12.6%.

As for `O=C1c2c(c3c4cccnc4[nH]c3c3ccc4ccccc4c23)C(=O)N1CCN1CCOCC1`, the growth is 47%.

With `O=c1[nH]c(CCl)nc2c1cnn2-c1ccccc1`, the growth was 106%.

For the molecule `C=C1C(=O)O[C@@H]2/C=C(/C)C3=CC(=O)[C@@](C)(C[C@H](OC(=O)/C(C)=C\C)[C@@H]12)O3`, the growth was 17.4%.

`O=C1CC2(CCOCC2)Oc2ncccc21`: the growth is 104%.

As for `O=C(Nc1ccc(F)cc1)c1cc(-c2ccc(F)cc2F)ccc1O`, the growth was 5.27% (active).

As for `COc1ccc(/C=N\NC(=O)c2ccc3nc(-c4ccc(Br)cc4)[nH]c3c2)cc1`, the growth was 75.2%.

Turning to `O=C(O)c1ccc(-n2cc(CNc3ccc(Cl)cc3)c(-c3ccc(F)cc3)n2)cc1`, the growth was 102%.

Turning to `COc1cc(/C=N/n2cnc3oc(-c4ccccc4)cc3c2=N)cc(CN2CCCC2)c1O`, the growth was 16.6%.

Take `CCOC(=O)c1c(NCC(=O)Nc2cccc(Cl)c2)sc2c1CCCC2`: the growth was 81.6%.

As for `Cc1ccc(-c2csc(N/N=C/c3nc4ccccc4n3C3CC3)n2)cc1`, the growth is 72.9%.

Turning to `C#C[C@]1(O)CC[C@H]2[C@@H]3CC=C4c5sc(Nc6cccc(C)n6)nc5CC[C@]4(C)[C@H]3CC[C@@]21C`, the growth is 38.5%.
